Source: PubChem BioAssay (NCATS)
Values joined by “and” are separate entries in the source; they are usually repeats but may differ in a detail not shown here. Identical values can stand only once. Records with an inconclusive call do not appear. Active and inactive are the calls of the source. Calls follow the shape of the dose curve; as a rule, active = well fitted curve in the direction sought with a large enough effect; inconclusive = small, poorly fitted or top-dose-only effect, or another doubt; inactive = no such curve, though single readings can be large; an effect the other way counts as inactive or inconclusive.

Experiments:
CRL-7250 = normal cell line; assay: Cytotoxic Profiling of Annotated Libraries Using Quantitative High-Throughput Screening (AID 1296008); conditions: Five cell lines viability, CellTiter-Glo ATP luminescence, 48-72 h; max response: stronger effect = lower value; also: nearly all actives have a fitted effect of over 60% in size; also: potency is read from the fitted curve at half-maximal effect; as to max response: % is scaled to controls: 0 for no effect and ±100 for the full control effect
Procedure, shortened: (§1)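 Cytotoxicity was measured as CellTiter-Glo ATP luminescence, read after 10 min at room temperature. Compound treatment of the cells lasted 48 or 72 hr at 37 degrees Celsius in a qHTS format.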

HEK293 = assay: as above; conditions: Five cell lines viability, CellTiter-Glo ATP luminescence, 48-72 h; max response: stronger effect = lower value
Procedure, shortened: as §1

HaCat [1] = assay: as above; conditions: Five cell lines viability, CellTiter-Glo ATP luminescence, 48-72 h; max response: stronger effect = lower value
Procedure, shortened: as §1

NIH3T3 [2] = assay: as above; conditions: Five cell lines viability, CellTiter-Glo ATP luminescence, 48-72 h; max response: stronger effect = lower value
Procedure, shortened: as §1

HACAT [3] = assay: qHTS assay to identify novel small-molecules to repurpose for Merkel cell carcinoma treatment (AID 1296009); conditions: MCC and control cell lines, CellTiter-Glo viability, 72 h; at 44.8 µM (top of the series) unless noted; also: nearly all actives have a fitted effect of over 60% in size; also: potency is read from the fitted curve at half-maximal effect
Procedure, shortened: (§2)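 Cell viability measured by CellTiter-Glo following 72 hr compound treatment at 37 degree celsius, with NPC and MIPE libraries tested in 8- and 11-point concentration series.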

MCC-13 = assay: as above; conditions: MCC and control cell lines, CellTiter-Glo viability, 72 h; series mostly up to 46 µM
Procedure, shortened: as §2

MCC-26 = assay: as above; conditions: MCC and control cell lines, CellTiter-Glo viability, 72 h; series mostly up to 46 µM
Procedure, shortened: as §2

MKL-1 = assay: as above; conditions: MCC and control cell lines, CellTiter-Glo viability, 72 h; series mostly up to 46 µM
Procedure, shortened: as §2

MKL-2 = assay: as above; conditions: MCC and control cell lines, CellTiter-Glo viability, 72 h; series mostly up to 46 µM
Procedure, shortened: as §2

NIH3T3 [4] = assay: as above; conditions: MCC and control cell lines, CellTiter-Glo viability, 72 h; at 44.8 µM (top of the series) unless noted
Procedure, shortened: as §2

UISO = assay: as above; conditions: MCC and control cell lines, CellTiter-Glo viability, 72 h; series mostly up to 46 µM
Procedure, shortened: as §2

WaGa = assay: as above; conditions: MCC and control cell lines, CellTiter-Glo viability, 72 h; series mostly up to 46 µM
Procedure, shortened: as §2

C33A = assay: Primary qHTS to identify gynecologic anti-cancer compounds using libraries of approved drugs and bioactive compounds (AID 1345084); conditions: Gynecologic cancer cell panel viability, ATPlite luminescence, 48 h; series mostly up to 57.5 µM; also: nearly all actives have a fitted effect of over 55% in size; also: potency is read from the fitted curve at half-maximal effect
Procedure, shortened: (§3)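 In this quantitative HTS, cell killing is estimated from loss of ATP-dependent luciferase light. Cells see five compound concentrations over a 48 h exposure.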

CAOV3 = assay: as above; conditions: Gynecologic cancer cell panel viability, ATPlite luminescence, 48 h; series mostly up to 57.5 µM
Procedure, shortened: as §3

KB-3-1 = assay: Cytotoxic Profiling of Annotated Libraries Using Quantitative High-Throughput Screening (AID 1296008); conditions: Five cell lines viability, CellTiter-Glo ATP luminescence, 48-72 h; max response: stronger effect = lower value; also: nearly all actives have a fitted effect of over 60% in size; also: potency is read from the fitted curve at half-maximal effect; as to max response: % is scaled to controls: 0 for no effect and ±100 for the full control effect
Procedure, shortened: as §1

TAB109 = assay: qHTS profiling for inhibitors of Plasmodium falciparum proliferation (AID 504749); conditions: P. falciparum in erythrocytes, SYBR Green DNA, 72 h; series mostly up to 28.7 µM
Procedure, shortened: (§4)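 In a 72 h erythrocytic culture (37 C, humidified, 5% CO2) at 2.5% hematocrit and 0.3% starting parasitemia, compounds were tested; SYBR Green I in detergent lysis buffer stained parasite DNA overnight.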

TAB113 = assay: as above; conditions: P. falciparum in erythrocytes, SYBR Green DNA, 72 h; series mostly up to 28.7 µM
Procedure, shortened: as §4

TAB165 = assay: as above; conditions: P. falciparum in erythrocytes, SYBR Green DNA, 72 h; series mostly up to 28.7 µM
Procedure, shortened: as §4

HEK293T = assay: qHTS assay to identify novel small-molecules to repurpose for Merkel cell carcinoma treatment (AID 1296009); conditions: MCC and control cell lines, CellTiter-Glo viability, 72 h; at 44.8 µM (top of the series) unless noted; also: nearly all actives have a fitted effect of over 60% in size; also: potency is read from the fitted curve at half-maximal effect
Procedure, shortened: as §2

W2 = assay: qHTS profiling for inhibitors of Plasmodium falciparum proliferation (AID 504749); conditions: P. falciparum in erythrocytes, SYBR Green DNA, 72 h; series mostly up to 28.7 µM
Procedure, shortened: as §4

c1cnc2cc3c(cc2n1)C1CNCC3C1
inactive: max response (CRL-7250) -23.9% and -2.72% | max response (HEK293) -2.74% and -10.4% | max response (HaCat [1]) 2.53% | outcome (HaCat [1]) | max response (NIH3T3 [2]) 4.61% | outcome (NIH3T3 [2]) | outcome (HACAT [3]) | Potency (MCC-13) | Potency (MCC-26) | Potency (MKL-1) | Potency (MKL-2) | outcome (NIH3T3 [4]) | Potency (UISO) | Potency (WaGa) | Potency (C33A) | Potency (CAOV3)

Cc1ccc(Nc2nccc(N(C)c3ccc4c(C)n(C)nc4c3)n2)cc1S(N)(=O)=O
inactive: max response (HaCat [1]) -13.5% and -50.9% | outcome (HaCat [1]) | max response (KB-3-1) -14.3% and -5.07% and -20.5% | outcome (HACAT [3]) | Potency (MCC-13) | Potency (MCC-26) | Potency (MKL-1) | Potency (MKL-2) | Potency (UISO) | Potency (WaGa) | Potency (C33A) | Potency (CAOV3)
active: Potency (CRL-7250) 6.51 µM | Potency (HEK293) 11.8 µM | Potency (NIH3T3 [2]) 7.43 µM and 7.31 µM

COc1cc2c(cc1OC)C1CC(=O)C(CC(C)C)CN1CC2 (stereo not given)
inactive: Potency (TAB109) | Potency (TAB113) | Potency (TAB165) | outcome (CRL-7250) | outcome (HEK293) | outcome (HaCat [1]) | max response (KB-3-1) -0.991% | outcome (NIH3T3 [2]) | outcome (HACAT [3]) | outcome (HEK293T) | Potency (MCC-13) | Potency (MCC-26) | Potency (MKL-1) | Potency (MKL-2) | outcome (NIH3T3 [4]) | Potency (UISO) | Potency (WaGa)

Oc1ccc(OCc2ccccc2)cc1
inactive: Potency (TAB109) | Potency (TAB113) | Potency (TAB165) | max response (CRL-7250) -0.407% and -9.61% | max response (HEK293) -5.94% and -19.5% | max response (HaCat [1]) -14% and -4.74% | max response (KB-3-1) 45.1% | outcome (KB-3-1) | outcome (NIH3T3 [2]) | Potency (MCC-13) | Potency (MCC-26) | Potency (MKL-1) | Potency (MKL-2) | outcome (NIH3T3 [4]) | Potency (UISO) | Potency (WaGa) | Potency (C33A) | Potency (CAOV3)

CCOc1cc(CC(=O)N[C@@H](CC(C)C)c2ccccc2N2CCCCC2)ccc1C(=O)O
inactive: Potency (TAB109) | Potency (TAB113) | Potency (TAB165) | Potency (W2) | outcome (CRL-7250) | outcome (HEK293) | outcome (HaCat [1]) | max response (KB-3-1) 4.6% | outcome (KB-3-1) | max response (NIH3T3 [2]) 4.08% | outcome (HACAT [3]) | outcome (HEK293T) | Potency (MCC-13) | Potency (MCC-26) | Potency (MKL-1) | Potency (MKL-2) | Potency (UISO) | Potency (WaGa)

O=C(O)c1cccnc1Nc1cccc(C(F)(F)F)c1
inactive: Potency (TAB109) | Potency (TAB113) | Potency (TAB165) | Potency (W2) | max response (CRL-7250) -6.42% and -10.2% | max response (HEK293) -4.95% | max response (HaCat [1]) 1.64% | outcome (HaCat [1]) | max response (KB-3-1) 5.86% and -3.77% | max response (NIH3T3 [2]) -31.9% | outcome (NIH3T3 [2]) | outcome (HACAT [3]) | Potency (MCC-13) | Potency (MCC-26) | Potency (MKL-1) | Potency (MKL-2) | outcome (NIH3T3 [4]) | Potency (UISO) | Potency (WaGa) | Potency (C33A) | Potency (CAOV3)

CNC[C@@H](O)[C@@H](O)[C@H](O)[C@H](O)CO
inactive: Potency (TAB109) | Potency (TAB113) | Potency (TAB165) | Potency (W2) | outcome (CRL-7250) | outcome (HEK293) | outcome (HaCat [1]) | max response (KB-3-1) 5.74% | outcome (NIH3T3 [2]) | outcome (HACAT [3]) | outcome (HEK293T) | Potency (MCC-13) | Potency (MCC-26) | Potency (MKL-1) | Potency (MKL-2) | outcome (NIH3T3 [4]) | Potency (UISO) | Potency (WaGa)

CC1(C)NC(=O)N(c2ccc([N+](=O)[O-])c(C(F)(F)F)c2)C1=O
inactive: Potency (TAB109) | Potency (TAB113) | Potency (TAB165) | Potency (W2) | max response (CRL-7250) -12.3% | max response (HEK293) -29% | max response (HaCat [1]) -0.412% | outcome (HaCat [1]) | max response (NIH3T3 [2]) -6.23% and -0.388% | outcome (HACAT [3]) | Potency (MCC-13) | Potency (MCC-26) | Potency (MKL-1) | Potency (MKL-2) | Potency (UISO) | Potency (WaGa) | Potency (C33A) | Potency (CAOV3)

CCCCc1ccc2nc(NC(=O)OC)[nH]c2c1
inactive: Potency (TAB109) | Potency (TAB113) | Potency (TAB165) | Potency (W2) | max response (HaCat [1]) 3.13% | outcome (HaCat [1]) | outcome (HACAT [3]) | Potency (CAOV3)
active: Potency (CRL-7250) 469 nM and 266 nM | Potency (HEK293) 14.8 nM and 188 nM | Potency (KB-3-1) 23.5 nM | Potency (NIH3T3 [2]) 16.6 nM | Potency (MCC-13) 296 nM and 53.1 nM | Potency (C33A) 794 nM

Clc1ccc2c(N3CCN(CCCN4CCN(c5ccnc6cc(Cl)ccc56)CC4)CC3)ccnc2c1
inactive: max response (CRL-7250) -5.75% | outcome (HEK293) | outcome (HaCat [1]) | max response (KB-3-1) 3.7% | max response (NIH3T3 [2]) -5.21% | outcome (HACAT [3]) inactive [at 17.4 µM] | outcome (HEK293T) inactive [at 17.4 µM] | Potency (MCC-13) | Potency (MCC-26) | Potency (MKL-1) | Potency (MKL-2) | Potency (UISO) | Potency (WaGa)

O=c1c(O)c(-c2ccc(O)cc2O)oc2cc(O)cc(O)c12
inactive: max response (CRL-7250) -3.27% | max response (HEK293) 4.53% | outcome (HaCat [1]) | max response (KB-3-1) -10.8% | max response (NIH3T3 [2]) -16.7% | outcome (HACAT [3]) | Potency (MCC-13) | Potency (MCC-26) | Potency (MKL-1) | Potency (MKL-2) | Potency (UISO) | Potency (WaGa)
